# Measurements published in PubChem BioAssay (NCATS).
# Inconclusive results are not listed. A call without a number means that no potency is given here. Calls of active or inactive are those of the source. Unless noted, calls come from the whole dose curve; as a rule, active = well fitted curve in the direction sought with a large enough effect; inconclusive = small, poorly fitted or top-dose-only effect, or another doubt; inactive = no such curve, though single readings can be large; an effect the other way counts as inactive or inconclusive.
# How the values were obtained:
# [1] = target: Thioredoxin reductase 1, cytoplasmic (Rattus norvegicus) (UniProt O89049); assay: qHTS Assay for Inhibitors of Mammalian Selenoprotein Thioredoxin Reductase 1 (TrxR1) (AID 488773); details: Potency: inhibition; note: nearly all actives have a fitted effect of over 40% in size; note: potency is the fitted concentration of half-maximal effect
# Outline: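 Inhibition is scored from the loss of NADPH fluorescence between first and last reads of an 8-min kinetic run. Selenite (400 uM) was the substrate, added after 15 min compound preincubation at room temperature.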
# [2] = target: Flap endonuclease 1 (Homo sapiens) (UniProt P39748); assay: qHTS Validation Assay for the Inhibitors of Human Flap endonuclease 1 (FEN1) (AID 488816)
# Outline: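 Enzyme reagent 10 nM; cpds pinned; 15 min RT preinc.; substrate 50 nM final; reads t=0 and 15 min; no-enzyme buffer wells as neg. control; normalized data, 4-parameter Hill fit.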
# [3] = target: M-phase phosphoprotein 8 (Homo sapiens) (UniProt Q99549); assay: qHTS Validation Assay for Inhibitors for MPP8 Chromodomain Interactions with Methylated Histone Tails (AID 488949);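 note: AlphaScreen signal from MPP8 chromodomain bound to biotinylated H3K9me3 peptide; top concentration of the series differs between compounds; nearly all actives have a fitted effect of over 55% in size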
# Outline: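 AlphaScreen proximity signal from streptavidin donor and Ni-chelate acceptor beads (10 ug/mL each) reported binding of MPP8 to trimethyl-K9 H3(1-18) peptide, both at 50 nM. The complex formed 30 min before a 30 min compound exposure at room temperature, in PBS pH 7.4.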
# [4] = target: Methanococcus maripaludis chaperonin (MmCpn) (UniProt Q6LX38); assay: High-Throughput Screening for Modulators of Cytosolic Chaperonin Activity: MmCpn Primary Screen (AID 488978);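 note: 50 nM MmCpn enzyme hydrolysing 30 µM ATP at 37 °C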
# Outline: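 ATPase activity of 50 nM MmCpn was assayed with 30 uM ATP, 10 minutes at 37C, after a 5 min compound preincubation at room temperature. ADP production was read as HTRF emission at 590 and 665 nm.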
# [5] = target: Thyrotropin receptor (Homo sapiens) (UniProt P16473); assay: qHTS Assay for Antagonists of the Thyroid Stimulating Hormone Receptor (AID 488980); note: series mostly up to about 58 µM
# Outline: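 Inhibition of cAMP raised by EC80 TSH (4 nM final) was read by HTRF, with lysate cAMP competing against cAMP-d2 for cryptate antibody after 30 min at room temperature. The cells were transfected HEK293 held in phosphodiesterase inhibitor RO 20-1724 at 70 uM.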
# [6] = target: D(1A) dopamine receptor (Homo sapiens) (UniProt P21728); assay: HTS Assay for Allosteric Agonists of the Human D1 Dopamine Receptor: Primary Screen for Agonists (AID 488981)
# Outline: (§1)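 Tetracycline-induced HEK293 Trex D1 cells with forced coupling to calcium, loaded with no-wash calcium dye; kinetic fluorescence read 180 s after compound addition for agonism, then a further 180 s after an EC20 dopamine challenge for potentiation.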
# [7] = target: D(1A) dopamine receptor (Homo sapiens) (UniProt P21728); assay: HTS Assay for Allosteric Agonists of the Human D1 Dopamine Receptor: Primary Screen for Potentiators (AID 488982)
# Outline: as §1
# [8] = target: D(1A) dopamine receptor (Homo sapiens) (UniProt P21728); assay: HTS Assay for Allosteric Agonists of the Human D1 Dopamine Receptor: Primary Screen for Antagonists (AID 488983);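 note: calcium flux response to an EC80 dopamine challenge measured with no-wash dye; nearly all actives have a fitted effect of over 65% in size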; note: potency is the fitted concentration of half-maximal effect
# Outline: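 Kinetic fluorescence at 1 cycle/sec tracked intracellular calcium in force-coupled, tetracycline-inducible HEK293 T-REx D1 cells. Loss of response to an EC80 dopamine dose, given 180 s after compound, marked antagonists.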
# [9] = target: ATP-dependent 6-phosphofructokinase (Trypanosoma brucei brucei) (UniProt O15648); assay: qHTS Assay to Find Inhibitors of T. brucei phosphofructokinase: hit validation (AID 492961);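 note: luminescence reports ADP formed as PFK phosphorylates fructose-6-phosphate with ATP; series mostly up to about 51 µM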
# Outline: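 Inhibition of parasite PFK is measured as reduced ADP formation, quantified via luciferase after ATP depletion. Assay used 0.1 mM ATP, 0.5 mM F6P, 1.25 nM enzyme, 45 min incubation.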
# [10] = Validation screen for small molecules that induce genotoxicity in human embryonic kidney (HEK293T) cells expressing luciferase-tagged ELG1 (AID 493106)
# Outline: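 Cells were dispensed at 2,000 per well, then 23 nL compound or DMSO was pinned in. After 16 hr at 37 °C and 5% CO2, ONE-Glo reagent was added. Luciferase activity was measured following 30 min at room temperature.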
# [11] = target: ATPase family AAA domain-containing protein 5 (Homo sapiens) (UniProt Q96QE3); assay: Validation screen for small molecules that inhibit ELG1-dependent DNA repair in human embryonic kidney (HEK293T) cells expressing luciferase-tagged ELG1 (AID 493107); note: nearly all actives have a fitted effect of over 70% in size; note: potency is the fitted concentration of half-maximal effect
# Outline: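 Cells are dispensed in 1536-well format, then 5-fluorouridine and compound are pinned in. After a 16 hr incubation at 37 °C and 5% CO2, ONE-Glo is added and luciferase measured on a CCD imager.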
# [12] = target: Thyrotropin-releasing hormone receptor (Homo sapiens) (UniProt P34981); assay: qHTS for Small Molecule Agonists and Allosteric Enhancers of Human TRH Receptor: Validation Screen for Agonists (AID 493127;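 active = calcium activation more than 3 SD above the typical response in the agonist read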;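 note: intracellular calcium rise by fluo-8 fluorescence before TRH EC20 addition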); details: TRH receptor agonist cell assay; at 2 µM; stronger effect = higher value
# Outline: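 Compounds are added by online pintool to dye-loaded TRHR cells while fluorescence is recorded every second. A rise in calcium signal during the agonist read marks activation; a later 10 nM TRH addition (EC20) serves the separate enhancer mode.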
# [13] = Nrf2 qHTS screen for inhibitors: Validation (AID 493153; active = well fitted inhibition curve with a large enough effect in the main read-out, with a control signal flat, not every such curve was filed as active); details: Potency: luciferase luminescence; viability change: measured here: cytotoxicity max response
# Outline: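 A549 ARE_Fluc, 5% FBS OPTI-MEM; cpd titration, 18-24 h, 37°C/5% CO2. Read 1: CellTiter-Fluor (Ex 405/Em 525), cytotox. Read 2: luciferase lum, Nrf2 activity.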
# [14] = qHTS for Inhibitors of Cell Surface uPA Generation: Validation Assay (AID 493164);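 note: RAW 264.7 macrophage cells exposed to compound for 18 h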
# Outline: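 ATP-Lite luminescence read-out: ATP remains high when uPA activity-dependent LF translocation into the cytoplasm is blocked. RAW 264.7 cells, 18 h compound exposure at 37 C; 7-point titration, 2.45 nM to 38.3 uM final.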
# [15] = target: Galactokinase (Homo sapiens) (UniProt P51570); assay: qHTS Validation Assay for Inhibitors of Human Galactokinase (GALK) (AID 493189)
# Outline: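 Inhibition was measured as remaining ATP, detected by luciferase luminescence after a 1 h room-temperature reaction. Final conditions: 5 nM GALK, 100 uM galactose, 35 uM ATP, pH 8.0 HEPES buffer.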
# [16] = Validation screen for small molecules that induce DNA re-replication in SW480 colon adenocarcinoma cells (AID 504364)
# Outline: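 Image-based qHTS: compounds were incubated with SW480 cells for 48 hr, nuclei stained with Hoechst, and per-nucleus fluorescence intensity scanned to flag cells with excess DNA content.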
# [17] = target: Peptidyl-prolyl cis-trans isomerase NIMA-interacting 1 (Homo sapiens) (UniProt Q13526); assay: qHTS Validation Assay to Find Inhibitors of Pin1 (AID 504536; active = well fitted inhibition curve with a large enough effect in the polarisation, with a control signal flat, not every such curve was filed as active; the % refers to the polarisation)
# Outline: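 Fluorescence polarization competition: compounds (titration) displace HiFluor-488-labeled Pin1-1b peptide from Pin1 (0.3 uM final) in pH 7.5 HEPES buffer with DTT, 10 min at room temperature; %Activity normalized to no-enzyme wells, curves fitted.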
# [18] = target: Phosphoglycerate kinase, glycosomal (Trypanosoma brucei brucei) (UniProt P07378); assay: qHTS Validation Assay to Find Inhibitors of Phosphoglycerate Kinase (AID 504547)
# Outline: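 Compounds are pinned into the substrate/PGK mixture, and GAPDH (100nM final) is added to start the reaction by producing 1,3-BPG. After 60 minutes at room temperature, Kinase-Glo Plus is added and luminescence is measured 10 minutes later.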
# [19] = target: Transient receptor potential cation channel subfamily V member 1 (Homo sapiens) (UniProt Q8NER1); assay: HTS Assay for Compounds that Act as Enhancers of the Vanilloid Receptor 1 (AID 488979)
# Outline: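 TRPV1 cells loaded with Fluo-8 calcium dye; compound added and Ca2+ signal (ex 480/em 520 nm) followed 3 min, then capsaicin at EC20 added and read 2 more min to detect enhancement.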
# [20] = target: Chromobox protein homolog 1 (Homo sapiens) (UniProt P83916); assay: qHTS Validation Assay for Inhibitors of HP1-beta Chromodomain Interactions with Methylated Histone Tails (AID 488953);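 note: loss of AlphaScreen luminescence from HP1-beta binding biotinylated H3K9me3 peptide; series mostly up to about 110 µM; nearly all actives have a fitted effect of over 50% in size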
# Outline: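 Disruption of preformed HP1-beta:H3K9me3 peptide complexes (both 50 nM, PBS pH 7.4 with 0.01% Tween-20) is measured by AlphaScreen after 30 min compound exposure at room temperature, using streptavidin donor and nickel chelate acceptor beads at 10 ug/mL final.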
# Sequence of D(1A) dopamine receptor (Homo sapiens) (P21728 whole entry, looked up): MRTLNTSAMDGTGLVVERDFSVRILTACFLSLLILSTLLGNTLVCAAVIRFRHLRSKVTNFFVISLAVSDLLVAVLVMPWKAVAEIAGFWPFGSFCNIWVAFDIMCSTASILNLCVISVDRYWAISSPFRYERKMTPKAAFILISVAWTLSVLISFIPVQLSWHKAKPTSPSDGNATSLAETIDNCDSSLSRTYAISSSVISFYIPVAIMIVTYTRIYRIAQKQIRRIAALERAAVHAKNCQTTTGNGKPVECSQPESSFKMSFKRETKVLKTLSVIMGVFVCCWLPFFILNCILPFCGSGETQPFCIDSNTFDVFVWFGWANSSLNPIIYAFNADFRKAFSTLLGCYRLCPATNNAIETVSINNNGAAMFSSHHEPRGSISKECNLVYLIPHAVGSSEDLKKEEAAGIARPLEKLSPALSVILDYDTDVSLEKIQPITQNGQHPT
# Sequence of Peptidyl-prolyl cis-trans isomerase NIMA-interacting 1 (Homo sapiens) (Q13526 whole entry, looked up): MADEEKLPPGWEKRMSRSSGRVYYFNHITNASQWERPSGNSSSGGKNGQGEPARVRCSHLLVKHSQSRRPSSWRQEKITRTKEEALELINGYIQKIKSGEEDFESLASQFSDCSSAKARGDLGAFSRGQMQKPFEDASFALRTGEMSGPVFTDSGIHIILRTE
# Sequence of Thioredoxin reductase 1, cytoplasmic (Rattus norvegicus) (O89049 whole entry, looked up): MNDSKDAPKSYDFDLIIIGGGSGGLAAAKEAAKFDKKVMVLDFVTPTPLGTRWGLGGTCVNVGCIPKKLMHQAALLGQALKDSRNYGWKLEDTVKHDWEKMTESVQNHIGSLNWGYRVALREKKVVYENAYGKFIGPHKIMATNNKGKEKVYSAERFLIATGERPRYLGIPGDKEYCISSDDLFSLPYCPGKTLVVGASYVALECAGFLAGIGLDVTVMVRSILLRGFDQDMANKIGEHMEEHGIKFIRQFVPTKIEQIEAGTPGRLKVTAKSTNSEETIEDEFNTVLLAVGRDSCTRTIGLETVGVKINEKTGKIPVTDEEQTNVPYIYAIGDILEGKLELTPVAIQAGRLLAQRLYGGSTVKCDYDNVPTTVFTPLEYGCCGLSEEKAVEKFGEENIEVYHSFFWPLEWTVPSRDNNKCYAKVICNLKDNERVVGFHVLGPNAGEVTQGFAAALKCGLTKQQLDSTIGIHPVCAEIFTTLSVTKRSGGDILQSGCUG
# Sequence of Phosphoglycerate kinase, glycosomal (Trypanosoma brucei brucei) (P07378 whole entry, looked up): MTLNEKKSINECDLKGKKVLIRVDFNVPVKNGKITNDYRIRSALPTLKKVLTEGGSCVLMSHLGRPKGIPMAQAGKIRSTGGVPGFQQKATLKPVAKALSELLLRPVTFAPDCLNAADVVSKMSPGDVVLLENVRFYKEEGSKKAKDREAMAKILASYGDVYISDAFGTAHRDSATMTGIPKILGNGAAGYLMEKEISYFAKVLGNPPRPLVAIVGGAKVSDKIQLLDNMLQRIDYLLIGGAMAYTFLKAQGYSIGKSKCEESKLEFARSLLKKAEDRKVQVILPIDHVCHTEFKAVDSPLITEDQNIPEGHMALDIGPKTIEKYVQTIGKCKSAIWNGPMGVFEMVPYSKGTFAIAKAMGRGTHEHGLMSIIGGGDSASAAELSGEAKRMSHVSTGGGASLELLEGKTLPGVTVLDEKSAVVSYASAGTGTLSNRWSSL
# Sequence of Thyrotropin-releasing hormone receptor (Homo sapiens) (P34981 whole entry, looked up): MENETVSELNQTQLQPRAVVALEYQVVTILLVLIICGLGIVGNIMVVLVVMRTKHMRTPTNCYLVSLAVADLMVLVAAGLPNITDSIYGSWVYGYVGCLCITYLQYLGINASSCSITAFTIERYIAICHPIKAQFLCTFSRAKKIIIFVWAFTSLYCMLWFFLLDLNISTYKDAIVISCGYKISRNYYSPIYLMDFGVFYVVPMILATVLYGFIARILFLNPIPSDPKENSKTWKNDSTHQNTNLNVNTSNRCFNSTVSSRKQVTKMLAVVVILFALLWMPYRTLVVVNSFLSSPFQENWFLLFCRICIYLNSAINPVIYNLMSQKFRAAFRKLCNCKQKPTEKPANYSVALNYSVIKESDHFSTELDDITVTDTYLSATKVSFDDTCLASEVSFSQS
# Sequence of M-phase phosphoprotein 8 (Homo sapiens) (Q99549 whole entry, looked up): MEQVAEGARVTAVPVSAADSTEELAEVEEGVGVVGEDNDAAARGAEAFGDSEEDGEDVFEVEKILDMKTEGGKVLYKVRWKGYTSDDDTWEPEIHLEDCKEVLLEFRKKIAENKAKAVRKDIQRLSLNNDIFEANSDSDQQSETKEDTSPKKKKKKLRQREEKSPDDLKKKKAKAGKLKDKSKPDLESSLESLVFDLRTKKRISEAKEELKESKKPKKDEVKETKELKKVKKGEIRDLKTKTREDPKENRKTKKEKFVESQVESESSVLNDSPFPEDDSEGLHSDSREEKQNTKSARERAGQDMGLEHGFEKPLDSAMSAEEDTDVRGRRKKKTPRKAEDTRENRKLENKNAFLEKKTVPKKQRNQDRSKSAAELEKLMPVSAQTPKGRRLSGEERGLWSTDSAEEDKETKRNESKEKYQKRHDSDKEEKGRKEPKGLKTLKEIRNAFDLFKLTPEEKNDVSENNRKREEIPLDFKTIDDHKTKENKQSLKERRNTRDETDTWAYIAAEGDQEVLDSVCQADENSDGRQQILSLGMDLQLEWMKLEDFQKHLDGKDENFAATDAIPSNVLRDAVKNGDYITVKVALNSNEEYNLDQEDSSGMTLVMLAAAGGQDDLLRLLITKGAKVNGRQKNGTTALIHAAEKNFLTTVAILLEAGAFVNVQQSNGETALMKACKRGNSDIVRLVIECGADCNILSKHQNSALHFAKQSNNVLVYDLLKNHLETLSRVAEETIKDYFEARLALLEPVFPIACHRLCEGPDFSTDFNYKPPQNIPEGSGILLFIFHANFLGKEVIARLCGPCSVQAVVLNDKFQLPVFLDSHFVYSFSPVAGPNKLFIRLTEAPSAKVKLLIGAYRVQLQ
# Sequence of Flap endonuclease 1 (Homo sapiens) (P39748 whole entry, looked up): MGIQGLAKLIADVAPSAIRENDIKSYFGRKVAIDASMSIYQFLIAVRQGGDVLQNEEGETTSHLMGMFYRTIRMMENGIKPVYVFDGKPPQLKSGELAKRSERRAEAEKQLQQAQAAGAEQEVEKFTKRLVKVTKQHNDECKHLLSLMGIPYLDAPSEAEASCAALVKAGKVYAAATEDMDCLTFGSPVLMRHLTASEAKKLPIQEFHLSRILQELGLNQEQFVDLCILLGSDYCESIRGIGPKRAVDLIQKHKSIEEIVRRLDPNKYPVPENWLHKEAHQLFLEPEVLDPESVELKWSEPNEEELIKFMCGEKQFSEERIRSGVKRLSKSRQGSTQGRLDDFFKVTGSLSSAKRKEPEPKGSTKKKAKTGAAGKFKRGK
# Sequence of Galactokinase (Homo sapiens) (P51570 whole entry, looked up): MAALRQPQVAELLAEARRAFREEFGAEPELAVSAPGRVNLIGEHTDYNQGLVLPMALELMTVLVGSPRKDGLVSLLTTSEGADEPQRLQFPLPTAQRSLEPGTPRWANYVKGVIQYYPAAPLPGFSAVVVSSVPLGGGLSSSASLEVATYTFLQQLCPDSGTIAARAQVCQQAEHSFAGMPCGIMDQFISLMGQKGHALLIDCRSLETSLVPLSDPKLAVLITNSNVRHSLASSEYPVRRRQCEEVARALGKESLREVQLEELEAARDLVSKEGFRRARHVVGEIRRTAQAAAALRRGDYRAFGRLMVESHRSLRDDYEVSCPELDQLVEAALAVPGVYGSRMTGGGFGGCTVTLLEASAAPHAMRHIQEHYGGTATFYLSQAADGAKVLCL
# Sequence of Methanococcus maripaludis chaperonin (MmCpn) (Q6LX38 1-543): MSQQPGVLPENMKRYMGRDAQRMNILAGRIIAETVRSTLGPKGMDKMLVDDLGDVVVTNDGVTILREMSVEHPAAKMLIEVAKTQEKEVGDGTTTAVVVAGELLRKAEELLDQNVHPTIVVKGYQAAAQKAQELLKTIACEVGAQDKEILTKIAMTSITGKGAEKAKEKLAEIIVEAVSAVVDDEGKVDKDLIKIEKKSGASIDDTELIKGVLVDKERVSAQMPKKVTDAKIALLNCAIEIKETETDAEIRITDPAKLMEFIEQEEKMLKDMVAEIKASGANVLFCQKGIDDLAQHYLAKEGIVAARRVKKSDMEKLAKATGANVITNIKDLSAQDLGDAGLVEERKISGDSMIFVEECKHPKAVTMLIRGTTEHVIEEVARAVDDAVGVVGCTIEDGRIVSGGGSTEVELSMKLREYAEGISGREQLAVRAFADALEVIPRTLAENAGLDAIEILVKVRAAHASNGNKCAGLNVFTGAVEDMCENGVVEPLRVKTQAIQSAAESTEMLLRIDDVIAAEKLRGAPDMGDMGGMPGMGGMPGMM
# Sequence of Thyrotropin receptor (Homo sapiens) (P16473 whole entry, looked up): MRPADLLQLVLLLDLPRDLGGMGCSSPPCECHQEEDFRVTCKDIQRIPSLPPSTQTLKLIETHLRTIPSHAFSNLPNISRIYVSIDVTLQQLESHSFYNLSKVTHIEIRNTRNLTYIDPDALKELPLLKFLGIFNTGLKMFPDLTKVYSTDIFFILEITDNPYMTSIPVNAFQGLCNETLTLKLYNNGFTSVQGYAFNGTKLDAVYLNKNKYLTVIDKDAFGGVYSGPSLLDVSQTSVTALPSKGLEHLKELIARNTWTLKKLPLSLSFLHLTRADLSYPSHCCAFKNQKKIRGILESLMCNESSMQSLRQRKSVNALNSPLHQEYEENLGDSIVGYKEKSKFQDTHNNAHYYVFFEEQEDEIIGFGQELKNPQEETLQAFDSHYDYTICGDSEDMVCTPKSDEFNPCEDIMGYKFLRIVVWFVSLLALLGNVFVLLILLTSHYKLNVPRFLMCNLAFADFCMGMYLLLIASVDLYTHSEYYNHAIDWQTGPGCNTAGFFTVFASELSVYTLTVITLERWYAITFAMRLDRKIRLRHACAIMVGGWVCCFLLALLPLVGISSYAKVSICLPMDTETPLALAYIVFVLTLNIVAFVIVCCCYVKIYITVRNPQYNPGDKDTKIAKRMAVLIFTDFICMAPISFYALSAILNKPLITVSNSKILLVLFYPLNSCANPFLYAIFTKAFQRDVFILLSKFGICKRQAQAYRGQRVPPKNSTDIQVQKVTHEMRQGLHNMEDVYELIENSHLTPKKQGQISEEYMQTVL
structure (smiles),measurement,setting,value
CN(C)C/C=C(/c1ccc(Br)cc1)c1cccnc1,Potency,[1],inactive
same,Potency,[2],inactive
same,Potency,[3],inactive
same,outcome,[4],inactive
same,outcome,[5],inactive
same,Potency,[6],inactive
same,Potency,[7],inactive
same,Potency,[8],12.6 µM (active)
same,outcome,[9],inactive
same,Potency,[10],inactive
same,Potency,[11],inactive
same,activation,[12],0.375% (inactive)
same,Potency,[13],inactive
same,viability change,[13],11.1%
same,outcome,[14],inactive
same,outcome,[15],inactive
same,outcome,[16],inactive
same,outcome,[17],inactive
same,outcome,[18],inactive
Fc1ccc(C(c2ccc(F)cc2)N2CCN(C/C=C/c3ccccc3)CC2)cc1,Potency,[1],inactive
same,Potency,[2],inactive
same,Potency,[3],inactive
same,outcome,[19],inactive
same,outcome,[5],inactive
same,Potency,[6],inactive
same,Potency,[7],inactive
same,Potency,[8],inactive
same,Potency,[11],23.1 µM (active)
same,Potency,[13],inactive
same,viability change,[13],-8.46%
same,outcome,[14],inactive
same,outcome,[15],inactive
same,outcome,[17],inactive
same,outcome,[18],inactive
COCCOC(=O)C1=C(C)NC(C)=C(C(=O)OC(C)C)C1c1cccc([N+](=O)[O-])c1 (configuration not stated),Potency,[1],inactive
same,Potency,[2],inactive
same,Potency,[3],inactive
same,outcome,[4],inactive
same,outcome,[5],inactive
same,Potency,[6],inactive
same,Potency,[8],inactive
same,Potency,[10],inactive
same,Potency,[11],11.6 µM (active)
same,activation,[12],-5.81% (inactive)
same,Potency,[13],inactive
same,viability change,[13],0.126%
same,outcome,[14],inactive
same,outcome,[15],inactive
same,outcome,[17],inactive
same,outcome,[18],inactive
CO[C@@]1(NC(=O)CSCC#N)C(=O)N2C(C(=O)O)=C(CSc3nnnn3C)CS[C@@H]21,Potency,[1],21.2 µM (active)
same,Potency,[2],inactive
same,Potency,[3],inactive
same,outcome,[4],inactive
same,Potency,[6],inactive
same,Potency,[7],inactive
same,Potency,[8],inactive
same,Potency,[10],inactive
same,Potency,[11],inactive
same,activation,[12],1.44% (inactive)
same,Potency,[13],inactive
same,viability change,[13],1.13%
same,outcome,[14],inactive
same,outcome,[15],inactive
same,outcome,[16],inactive
same,outcome,[18],inactive
NC(Cc1ccc(Cl)cc1)C(=O)O (configuration not stated),Potency,[1],inactive
same,Potency,[2],inactive
same,Potency,[3],inactive
same,outcome,[4],inactive
same,outcome,[5],inactive
same,Potency,[6],inactive
same,Potency,[7],inactive
same,Potency,[8],inactive
same,Potency,[10],inactive
same,Potency,[11],inactive
same,activation,[12],0.75% (inactive)
same,Potency,[13],inactive
same,viability change,[13],-1.14%
same,outcome,[14],inactive
same,outcome,[15],inactive
same,outcome,[16],inactive
same,outcome,[17],inactive
same,outcome,[18],inactive
Nc1nc(N)c2nc(-c3ccccc3)c(N)nc2n1,Potency,[1],inactive
same,Potency,[2],inactive
same,Potency,[3],inactive
same,outcome,[4],inactive
same,outcome,[5],inactive
same,Potency,[6],inactive
same,Potency,[7],inactive
same,Potency,[8],inactive
same,Potency,[13],inactive
same,viability change,[13],5.44%
same,outcome,[14],inactive
same,outcome,[15],inactive
same,outcome,[16],inactive
same,outcome,[18],inactive
Cc1ccc(=O)n(-c2ccccc2)c1,Potency,[1],inactive
same,Potency,[2],inactive
same,Potency,[3],inactive
same,Potency,[20],inactive
same,outcome,[5],inactive
same,Potency,[6],inactive
same,Potency,[8],inactive
same,Potency,[10],inactive
same,Potency,[11],inactive
same,activation,[12],0.875% (inactive)
same,Potency,[13],inactive
same,viability change,[13],-2.33%
same,outcome,[14],inactive
same,outcome,[16],inactive
same,outcome,[17],inactive
same,outcome,[18],inactive
CN(C)CCCN1c2ccccc2Sc2ccccc21,Potency,[1],inactive
same,Potency,[2],inactive
same,Potency,[3],inactive
same,outcome,[4],inactive
same,Potency,[8],5.01 µM (active)
same,Potency,[10],inactive
same,activation,[12],8% (inactive)
same,Potency,[13],inactive
same,viability change,[13],1.11%
same,outcome,[14],inactive
same,outcome,[15],inactive
same,outcome,[17],inactive
same,outcome,[18],inactive
